Several values for one entry are separate records, joined by “and”; a condition that tells them apart may be missing. Identical values can stand only once. The campaign covered roughly 420,000 compounds. About 50,000 (12%) were called active. Inconclusive results (about 26%) are left out. The sample as a whole holds a higher share of actives than the screen did. Values without a mark were called inactive. Calls follow the shape of the dose curve; as a rule, active = well fitted inhibition curve with a large enough effect; inconclusive = small, poorly fitted or top-dose-only effect; inactive = flat fitted curve, though single readings scatter.
% is scaled to controls: 0 for no effect and ±100 for the full control effect; potency is read from the fitted curve at half-maximal effect.

A short description of this test: qHTS for Inhibitors of human tyrosyl-DNA phosphodiesterase 1 (TDP1): qHTS in cells in presence of CPT. Also: nearly all actives have a fitted effect of over 55% in size. As to conditions: chicken DT40 Tdp1-/-;hTDP1 cells + 20 nM CPT, ATP luminescence, 48 h; series mostly up to 46.2 µM; activity change, negative = growth inhibition: at the top concentration. The gist of the method:
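Chicken DT40 Tdp1-/- cells stably complemented with human TDP1 were seeded at 400 cells/well in medium containing 20 nM camptothecin, exposed to pin-transferred compounds, and grown at 37 °C for at least 48 hr. Viability was read as ATP luminescence.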
(In general: In qHTS, concentration-response curves come from the screen itself.)
As to `CC(=O)Nc1c2c(nn1-c1ccc(C)cc1C)CS(=O)C2` (stereo not drawn), the “activity change, negative = growth inhibition” value is 7.09%. Still for that read-out and setting: next, `COc1ccc2c(c1)C(c1cccs1)=NNC(c1cccnc1)=N2`: -2.75%; `Cc1c(Cl)cccc1NC(=S)NCc1ccc2c(c1)OCO2`: -25.6%. The same measure, in the same setting: next, `Cc1cc(/C=C2/NC(=O)NC2=O)c(C)n1-c1cccnc1`: -10.2%; `Cc1cc(C)cc(NS(=O)(=O)Cc2ccccc2)c1`: 14.9%. For `Cc1c(CCC(=O)O)c(=O)oc2cc(OCc3ccc(Br)cc3)ccc12`, the “activity change, negative = growth inhibition” value was -1.89%. On the same count and under the same terms, next, `CCS(=O)(=O)Nc1cc(C(=O)N2C[C@@H](C)O[C@@H](C)C2)c2c(c1)nc(-c1ccccc1)n2C`: 0.659%. As for `O=C(CN1C(=O)/C(=C\c2ccc(C(F)(F)F)cc2)Sc2ccccc21)NCc1ccco1`, the Potency is 18.4 µM (active). Regarding `CC(C)CCN1CCC(C)(NC(=O)c2ccccc2)C1=O` (stereo not drawn), the “activity change, negative = growth inhibition” value was -24.9%. Same read-out and setting: the value for `O=C(NCCCN1CCOCC1)c1ccccc1NS(=O)(=O)c1ccc(F)cc1` was 18.5%. On to `CC(=O)N1CCCc2cc(S(=O)(=O)N3CCCC(C(=O)N4CCN(c5cccc(Cl)c5)CC4)C3)ccc21` (stereo not drawn), for which the Potency is 2.31 µM (active) and 8.2 µM (active).

For `CC(=O)NCCNC(=O)c1cc(-c2cccc3ccccc23)nc2ccccc12`, the “activity change, negative = growth inhibition” value was -3.86%. On to `CCn1c(/C=C/Nc2ccccc2)[n+](CC)c2ccc(C(=O)OCC(F)(F)F)cc21`, for which the Potency is 25.9 µM (active).

Regarding `O=C(c1ccc(C(F)(F)F)cc1)N1CCC(c2nc(-c3ccc(S(=O)(=O)N4CCCC4)cc3)no2)CC1`, the Potency is 20.6 µM (active). For `Cc1cccc(C(=O)NC(=S)N(C)C2CCCCC2)c1`, the Potency was 29.1 µM (active). Regarding `Cc1ccn2c(=O)nc(SCC(=O)NCc3ccc4c(c3)OCO4)nc2c1`, the “activity change, negative = growth inhibition” value is -23.3%. Consider `CCC(=O)OCc1c(C(F)(F)F)nn(C)c1Oc1cccc(C(F)(F)F)c1`, for which the “activity change, negative = growth inhibition” value was -24.2%. With `CC(C)CNS(=O)(=O)c1ccc(C(=O)Nc2ccc3c(c2)OCO3)cc1`, the “activity change, negative = growth inhibition” value was 9.38%. Still for that read-out and setting: the value for `S=C(Cc1ccc(Cl)cc1)N1CCOCC1` was -4.63%. As for `O=C(C[C@H]1C(=O)N(c2ccc(F)c(F)c2)C[C@@H]1Cc1ccccc1)Nc1ccccc1`, the Potency was 11.2 µM (active).

With `CCOc1ccc(CN(C)C(=O)c2ccc(=O)[nH]c2)cc1`, the “activity change, negative = growth inhibition” value is 14.4%. The same measure, in the same setting: next, `CCOC(=O)[C@H]1[C@H]2COc3ccc(Br)cc3[C@@H]2N2C(=O)CN(C)C(=O)[C@@]12C`: -17.3%; `CN(CC(=O)Nc1c(Cl)cccc1Cl)C(=O)CNC(=O)C1CCCCC1`: -1.71%; `COCCCNCC(=O)Nc1sc(C)c(C)c1C(=O)OC`: -13.3%.

Regarding `Fc1ccc(-c2csc(-c3ccc(C4SCCS4)cc3)n2)cc1F`, the Potency entry is “inactive”. For `Cc1ccc(SCCC(=O)NC(C(C)C)C(C)C)cc1`, the “activity change, negative = growth inhibition” value was -19.8%. The same measure, in the same setting: the value for `COc1ccc(CNC(=O)CC2Oc3ccc(C)cc3NC2=O)cc1` (stereo not drawn) was -7.07%. On the same count and under the same terms, next, `Cc1cccnc1NC(=O)CSc1nnc(COc2ccc(C(C)C)cc2)n1C`: -14%; `O=C(CCC(=O)N/N=C/c1ccc(Br)o1)N/N=C/c1ccc(Br)o1`: -1.67%. Still for that read-out and setting: the value for `COc1ccc(CCNS(=O)(=O)c2cc3c(cc2C)NC(=O)CO3)cc1OC` was 1.71%. As to `COc1ccc(OCCCC(=O)Oc2ccc(OC)cc2)cc1`, the “activity change, negative = growth inhibition” value was -9.99%. In the case of `CC[C@]1(O)C[C@@H]2CN(CCc3c([nH]c4ccccc34)[C@@](C(=O)OC)(c3cc4c(cc3OC)N(C)[C@H]3[C@@](O)(C(=O)OC)[C@H](OC(C)=O)[C@]5(CC)C=CCN6CC[C@]43[C@@H]65)C2)C1`, the Potency was 65.1 nM (active) and 47.3 nM (active) and 146 nM (active). In the case of `CC(=O)c1cccc(NC(=O)COc2ccc(S(=O)(=O)N3CCOCC3)cc2)c1`, the “activity change, negative = growth inhibition” value was -18.5%. Still for that read-out and setting: the value for `COc1ccccc1NC(=O)c1cc(Cl)nnc1Cl` was -98.6%. The same measure, in the same setting: the value for `CNC(=O)C[C@H]1C(=O)N(c2ccc(OC)cc2)C[C@@H]1Cc1ccccc1` was -26.9%. Take `COc1ccc(S(=O)(=O)N2CCCC2CNC(=O)C(=O)NC2CC2)cc1` (stereo not drawn): the “activity change, negative = growth inhibition” value was 7.32%. Consider `CCCS(=O)(=O)c1ncc(Cl)c(C(=O)Nc2scc(-c3ccccc3)c2C(=O)OCC)n1`, for which the Potency is 2.31 µM (active).

On to `CCOc1ccc(NS(=O)(=O)c2ccc(C(=O)NCC3CCCO3)cc2)cc1` (stereo not drawn), for which the “activity change, negative = growth inhibition” value is -27.2%. Consider `CO[C@H]1O[C@@H]2O[C@@]3(C)CC[C@@H]4[C@@H](C)CC[C@@H]([C@H]1C)[C@@]24OO3`, for which the Potency was 0.631 µM (active). `Cc1ccnc(NC(=O)CCNS(=O)(=O)c2ccc(C)c(C)c2)c1`: the Potency entry was “inactive”. The same measure, in the same setting: the value for `CC1(C(=O)Nc2cccc3c2CCCC3)CCN1C(=O)C1(c2ccccc2)CC1` (stereo not drawn) was 16.4 µM (active).

Regarding `O=C(NCCCO)/C(=C\C=C\c1ccccc1)NC(=O)c1ccccc1Cl`, the “activity change, negative = growth inhibition” value was -12.1%.

On to `O=C(Cc1ccc(NC(=O)C2CCCN(C(=O)C3CCCCC3)C2)cc1)Nc1cccc(C(=O)N2CCCCC2)c1` (stereo not drawn), for which the “activity change, negative = growth inhibition” value is -13%. On the same count and under the same terms, next, `O=C(NCCN1CCOCC1)c1cc(-c2cccs2)nc2ccccc12`: -6.74%; `Cc1c(CNCCc2ccccc2)c(C(=O)O)c(C)n1-c1ccccc1`: -21.1%. Regarding `COC(=O)[C@@]1(Cc2ccc(OC)cc2)[C@H]2c3cc(C(=O)N4CCCC4)n(Cc4ccc(OC(F)(F)F)cc4)c3C[C@H]2CN1C(=O)c1ccccc1`, the Potency was 16.4 µM (active). As for `CCOc1ccc(-c2noc(CCC(=O)NC3CCCC3)n2)cc1OC`, the “activity change, negative = growth inhibition” value is 3.5%. The same measure, in the same setting: the value for `CCN(CC(=O)NCC(=O)Nc1cccc(C)c1C)Cc1ccccc1` was -19.9%. On the same count and under the same terms, the value for `COc1cc(/C=N/n2c(C)n[nH]c2=S)ccc1OCc1ccccc1` was -11.3%; that for `Cc1ccc(S(=O)(=O)N2CCCC(C(=O)N3CCN(C)CC3)C2)cc1` (stereo not drawn) was -6.45%. As for `CCOC(=O)CSc1nc2c(sc(=S)n2CCc2ccccc2)c(=O)n1Cc1ccco1`, the Potency was 20.6 µM (active). As to `COc1ccc2c(c1)OC(O)(C(F)(F)C(F)F)CC2=O` (stereo not drawn), the Potency is 11.6 µM (active). `CCCNC(=O)CCc1c(C)nc2c(c(C)nn2-c2ccccc2)c1C`: the “activity change, negative = growth inhibition” value is -9.57%.

Turning to `C[C@@H](NC(=O)OC(C)(C)C)c1nnc(S(=O)(=O)Cc2ccccc2)o1`, the Potency is 0.651 µM (active). In the case of `CC1=NNC(=O)C1CC(=O)N/N=C/c1ccncc1` (stereo not drawn), the “activity change, negative = growth inhibition” value was 1.34%. Take `CCOC(=O)C[C@H]1c2ccc(C(F)(F)F)cc2S(=O)(=O)N1c1ccccc1`: the “activity change, negative = growth inhibition” value was -27.7%. The same measure, in the same setting: the value for `CC(OC(=O)c1ccc(Cl)cc1O)C(=O)NCCC1=CCCCC1` (stereo not drawn) was -9.5%.

Take `O=C(Cn1c(-c2cscn2)nc2ccccc21)Nc1ccc(Cl)cc1`: the Potency is 5.8 µM (active). On to `CS(=O)(=O)N1CCN=C1SCc1ccc(F)cc1`, for which the “activity change, negative = growth inhibition” value was 19.6%.

As to `O=c1cc(CN2CCN(c3cccc(Cl)c3)CC2)c2cc3c(cc2o1)CCCC3`, the “activity change, negative = growth inhibition” value is -28.5%. On the same count and under the same terms, the value for `CSC1=NC2(C)CCCCC2C12C=CC(=O)C=C2` (stereo not drawn) was -2.58%. For the compound `Cn1nnnc1SCC(=O)Nc1sccc1C(N)=O`, the “activity change, negative = growth inhibition” value is -10.4%. Still for that read-out and setting: next, `CCOc1cc(C)c(Cl)cc1S(=O)(=O)n1nnc2ccccc21`: -14.4%. For the compound `Cc1ccc(NC(=O)c2cn3c4c(ccc(Cl)c4c2=O)OC(C)C3)cc1C` (stereo not drawn), the “activity change, negative = growth inhibition” value is -0.412%. For the compound `CC12CCC(C(=O)N(c3cccc(Cl)c3)C1=O)C2(C)C` (stereo not drawn), the “activity change, negative = growth inhibition” value was -5.89%. Still for that read-out and setting: next, `Cc1ccc(S(=O)(=O)NCCC(=O)NCc2ccc(Cl)cc2)cc1C`: -13.5%. As to `COc1ccccc1CNC(=O)C(=O)NCC(c1cccs1)S(=O)(=O)c1cccs1` (stereo not drawn), the “activity change, negative = growth inhibition” value was -6.96%. For `Cc1ccc(CN2CCNC(=O)C2CC(=O)NCc2csc(C(C)C)n2)cc1` (stereo not drawn), the “activity change, negative = growth inhibition” value was -14.1%.

The record behind these values is PubChem BioAssay AID686979 (National Center for Advancing Translational Sciences (NCATS), 2013).
